PBM binding z-score data for 17 sequences are collected here from the supplement of paper PMC6555819.

What all share (assay): PBM binding z-score (relative to random genomic background probes); higher = stronger binding; sequences stand for … in GC…GCGATTGACAGCGTAGAATGAAGG
Assay [1] concerns RARb homodimer (NR concentration 270 nM). The essentials: (§1)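 Antibodies against each partner of ligand-free nuclear receptor dimers (one per run) detected binding on custom Agilent 4×180K protein-binding microarrays after 1 h incubation. The double-stranded probes had 34-nt variable regions carrying direct-repeat seeds, single-nucleotide variants, half-site ablations and random human genomic background sequences. Binding z-scores, from regression-normalized fluorescence, use the random background probes as reference.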

The subject of assay [2] is RARg:RXRa (NR concentration 270 nM, RXRa partner concentration 90 nM). The essentials: as §1
In assay [3] the test system is RARg homodimer (NR concentration 270 nM). The method in brief:
as §1

Assay [4] has as its system RXRa DBDmut IVT, anti-RXR (DBD mutation: RXRa K156A/R161A, NR concentration 90 nM). The method in brief:
as §1

In assay [5] the test system is RXRa homodimer (NR concentration 180 nM). The essentials: as §1
Assay [6] has as its system THRa:RXRa (NR concentration 90 nM, RXRa partner concentration 90 nM). The method in brief: as §1
Assay [7] relates to THRa homodimer (NR concentration 90 nM). The method in brief:
as §1

Assay [8] concerns VDR homodimer (NR concentration 270 nM). The method in brief: as §1

For the sequence CGTCCAAGGTCTGAGAGGTCAGTGAATGCCGAGT, the PBM binding z-score worked out at 3.72 in assay [1]; 2.97 in assay [2]; 3.36 in assay [3]; 0.83 in assay [4]; 2.29 in assay [5]; 2.52 in assay [6]. Also, the figures for the PBM binding z-score in assay [7] and in assay [8] were 1.29 and 2.01, respectively.

Consider TCTAGCAGGCCAGAGGGTCACTGAAGAGGTACGG, for which the PBM binding z-score was 2.72 in assay [1]; 2.74 in assay [2]; 1.97 in assay [3]; -0.0936 in assay [4]; 2.63 in assay [5]; 1.7 in assay [6]. Also, the values for the PBM binding z-score in assay [7] and in assay [8] were -0.233 and 0.299, respectively.

Turning to CGTCCAAGATCAGAGAGGTCAGTGAATGCCGAGT, the PBM binding z-score in assay [1] is 3.9; in assay [2] it was 2.95; in assay [3], 3; in assay [4], 0.949; in assay [5] it was 2.5; in assay [6], 2.64. Besides, the figures for the PBM binding z-score in assay [7] and in assay [8] were 0.926 and 2.37, respectively.

Regarding CGTCCAGGGTCAAGGTCAGTGAAAGAGACTCGAA, the PBM binding z-score turned out to be 4.96 in assay [1]; 6.51 in assay [2]; 6.69 in assay [3]; 2.77 in assay [4]; 6.61 in assay [5]; 4.19 in assay [6]. Further, the figures for the PBM binding z-score in assay [7] and in assay [8] were 2.79 and 2.98, respectively.

Turning to TCTCGCAGGACACGAAGGTCAGAGCTTTCCAGAG, the PBM binding z-score in assay [1] was found to be 3.18; in assay [2], 2.44; in assay [3], 2.34; in assay [4] it was 0.886; in assay [5] it was 1.96; in assay [6], 2.4. Also, the PBM binding z-score in assay [7] was 0.377; in assay [8], 0.357.

On to TCTGCTAGGTCAACGATGGTGAGCTAATCTGCTA, for which the PBM binding z-score in assay [1] was 2.8; in assay [2], 3.82; in assay [3] it was 4.93; in assay [4], 0.81; in assay [5], 1.99; in assay [6], 2.68. The results for the PBM binding z-score in assay [7] and in assay [8] were 0.17 and -0.792, respectively.

With CAGCCTCGGTCAGGGCCAGTATAGGAGGAACGTT, the PBM binding z-score is 1.31 in assay [1]; 0.85 in assay [2]; 1.86 in assay [3]; -0.961 in assay [4]; -0.355 in assay [5]; -0.5 in assay [6]. Also, the PBM binding z-score in assay [7] is -0.413; in assay [8], -0.875.

For the sequence CCGAGTAGGTTAAGGGGCATTCAGGCAACGGTGA, the PBM binding z-score was 1.56 in assay [1]; 1.08 in assay [2]; 0.926 in assay [3]; 0.277 in assay [4]; 1.43 in assay [5]; 1.32 in assay [6]. The PBM binding z-score in assay [7] stood at 0.369; in assay [8], 0.685.

As for GATACAGGGTCAAGGCCTGAGTACGCGTATTGAT, the PBM binding z-score in assay [1] is 3.54; in assay [2], 5.4; in assay [3] it was 5.41; in assay [4], 2.19; in assay [5], 5.69; in assay [6], 3.37. In addition, the PBM binding z-score in assay [7] worked out at 0.931; in assay [8], 2.52.

Turning to TCAGACAGGTCAAGGTAACTCAGGTACGCAGTCG, the PBM binding z-score was 3.61 in assay [1]; 4.57 in assay [2]; 4.8 in assay [3]; 2.07 in assay [4]; 4.44 in assay [5]; 3.33 in assay [6]. For the same sequence, the values for the PBM binding z-score in assay [7] and in assay [8] were 1.49 and 0.989, respectively.

ACTAGTTGGTCAGCTGAGGTCACAAACAATTCGG: the PBM binding z-score in assay [1] was found to be 4.02; in assay [2] it was 3.8; in assay [3], 3.86; in assay [4] it was 0.835; in assay [5], 3.71; in assay [6], 5.04. For the same sequence, the PBM binding z-score in assay [7] turned out to be 4.45; in assay [8], 3.58.

On to GGAACGAGGGCATTCGAATTGATAGCATGGCGAT, for which the PBM binding z-score in assay [1] stood at 0.601; in assay [2], 1.21; in assay [3], 1.55; in assay [4], 3.14; in assay [5] it was 0.908; in assay [6], 0.827. For the same sequence, the results for the PBM binding z-score in assay [7] and in assay [8] were -0.231 and 1.99, respectively.

Regarding ACTAGCAGGCCAACTTTGGGTCACTCAAACAAAG, the PBM binding z-score in assay [1] is 2.34; in assay [2] it was 2.46; in assay [3], 1.61; in assay [4], -0.27; in assay [5], 0.885; in assay [6] it was 2.62. Moreover, the PBM binding z-score is 1.19 in assay [7] and 0.371 in assay [8].

In the case of CCTTACGGGTCAATGACAGGTTATAGCATTTGGA, the PBM binding z-score in assay [1] amounted to 3.12; in assay [2], 5.64; in assay [3], 4.22; in assay [4], 1.9; in assay [5] it was 4.58; in assay [6] it was 2.59. Also, the figures for the PBM binding z-score in assay [7] and in assay [8] were -0.0254 and 1.18, respectively.

With CAAACTAGGTCACGAAAGGCCAAAGTCGAATGAC, the PBM binding z-score in assay [1] amounted to 4.29; in assay [2] it was 5.29; in assay [3] it was 5.81; in assay [4], 2.01; in assay [5], 3.94; in assay [6], 4.33. Moreover, the PBM binding z-score is 1.52 in assay [7] and 1 in assay [8].

With TCATATAGATAAACAGGTGAAAGTCCGTAAGTTA, the PBM binding z-score in assay [1] was 0.615; in assay [2], 0.467; in assay [3], 0.388; in assay [4], 1.94; in assay [5], 1.33; in assay [6], 0.561. Besides, the PBM binding z-score in assay [7] turned out to be 0.191; in assay [8] it was 0.676.

For the sequence ATCGAAAGGCCGAAGGTGAGTATACCCACCCGAA, the PBM binding z-score in assay [1] was 0.463; in assay [2], 0.847; in assay [3], 0.8; in assay [4], -0.881; in assay [5], 0.581; in assay [6] it was 0.037. The PBM binding z-score in assay [7] is -0.66; in assay [8], -0.679.
